The assay addresses Pantothenate synthetase (Mycobacterium tuberculosis (strain ATCC 25618 / H37Rv)) (UniProt P9WIL5). Put plainly: Recombinant Mtb pantothenate synthetase (PanC) inhibitors, coupled enzyme, confirmatory (AID 375).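 Also: 0% = full reaction with vehicle and 100% = no enzyme background.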 Conditions: coupled enzyme assay; at 10 µM, active compounds read high.

Each structure is given as a SMILES string. Values without a mark were called inactive. No rule for the calls is given here.

Chain of Pantothenate synthetase (Mycobacterium tuberculosis (strain ATCC 25618 / H37Rv)) (P9WIL5 whole entry, looked up): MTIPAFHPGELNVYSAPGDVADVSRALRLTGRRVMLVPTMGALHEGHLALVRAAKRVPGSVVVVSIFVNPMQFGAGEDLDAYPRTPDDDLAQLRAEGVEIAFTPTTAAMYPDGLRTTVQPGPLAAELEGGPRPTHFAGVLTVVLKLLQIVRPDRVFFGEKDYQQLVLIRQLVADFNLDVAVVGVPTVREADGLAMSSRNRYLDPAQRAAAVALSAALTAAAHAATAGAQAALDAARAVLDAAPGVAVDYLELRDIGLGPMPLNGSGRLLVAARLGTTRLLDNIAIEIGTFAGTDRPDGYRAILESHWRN

Take `Cc1cccc2cc(CN(CC3CCCO3)C(=O)c3cnccn3)c(=O)[nH]c12` (stereo not drawn): the inhibition (as a rule, the percentage by which the read-out fell short of the control) was 0%.

As to `COc1ccc(-c2nnc(SCCC(=O)O)n2-c2ccccc2)cc1`, the inhibition was 0%.

Turning to `Cc1nc(C)c2c(c1C(F)(F)F)-c1ccccc1C2(F)F`, the inhibition is 0%.

On to `COc1ccc2nc(S(=O)Cc3ncc(C)c(OC)c3C)[nH]c2c1` (stereo not drawn), for which the inhibition was 4%.

In the case of `CCOc1ccc(CNc2ccc3c(c2)ncn3C)cc1`, the inhibition was 0%.

On to `CN1CC(=O)N(CC(=O)NCCc2ccc(F)cc2)c2ccccc2C1=O`, for which the inhibition is 0%.

For the molecule `CCOc1ccc(C2CC(=O)NC3=C2C(=O)CCC3)cc1Cl` (stereo not drawn), the inhibition was 0%.

On to `O=C(O)c1c[nH]c2ccc(S(=O)(=O)N3CCN(c4ccc(F)cc4)CC3)cc2c1=O`, for which the inhibition was 0%.

As for `CC(Oc1ccccc1)C(=O)Nc1ccc(S(=O)(=O)NCC2CCCO2)cc1` (stereo not drawn), the inhibition was 1%.

With `N#Cc1ccc(CSc2nnc(-c3ccccn3)n2-c2ccccc2)cc1`, the inhibition was 0%.

Turning to `Cn1c(/C=N/n2cnnc2)nc2ccccc21`, the inhibition was 2%.

In the case of `CCCOc1ccc(-c2nnn(CC(=O)Nc3cccc(C(=O)OC)c3)n2)cc1`, the inhibition is 7%.

Regarding `Cn1cccc1Cc1nnc(SCC(=O)NCC2CCCO2)n1-c1ccc(F)cc1` (stereo not drawn), the inhibition was 0%.

With `CC(C)(C)C1=C[C@@H](CO)C[C@@H](CO)C1`, the inhibition was 0%.

As to `COc1ccc(-c2ccc(CCC(=O)O)n2NC(=O)c2cccs2)cc1`, the inhibition was 0%.

For `Cc1c(C=NCCOCc2ccccc2)cnn1C`, the inhibition is 0%.

Consider `CCO/C([O-])=N/c1c[n+](N2CCOCC2)no1`, for which the inhibition is 0%.

`c1ccc(-c2ccc(C(c3ccccc3)n3ccnc3)cc2)cc1` (stereo not drawn): the inhibition was 3%.

As for `Cc1nc2ccc(S(=O)(=O)NC(C(=O)NCc3cccs3)C(C)C)cc2s1` (stereo not drawn), the inhibition was 0%.

With `CC(C)(C)c1ccc2c(c1)OCC(C(=O)O)O2` (stereo not drawn), the inhibition is 4%.

As to `CN(C)CCCOC(=O)CCc1ccccc1`, the inhibition is 0%.

Consider `COc1ccc(-c2cc(C(F)(F)F)nc(SCCC(=O)N3CCOCC3)n2)cc1`, for which the inhibition was 1%.

Turning to `COc1cccc(C(c2nnnn2CCc2ccccc2)N2CCN(c3ccccc3)CC2)c1OC` (stereo not drawn), the inhibition was 0%.

For `Oc1ccc2[nH]cnc2c1CN1CCCCC1`, the inhibition was 0%.

Regarding `Cn1c(SCC(=O)N2CCN(c3cccc(Cl)c3)CC2)nnc1-c1ccncc1`, the inhibition is 0%.

With `COc1ccc(Nc2ncnc3c2cnn3-c2ccccc2)cc1OC`, the inhibition was 1%.

In the case of `CCS(=O)(=O)N1CCC(C(=O)NC2CCCCCCC2)CC1`, the inhibition is 1%.

Turning to `COCCCN1C(=O)C(O)=C(C(=O)c2ccco2)C1c1ccc(Br)cc1` (stereo not drawn), the inhibition is 6%.

In the case of `Cc1cccc(-c2cc3nc4c(c(N5CCC6(CC5)OCCO6)n3n2)CCCC4)c1`, the inhibition was 4%.

Turning to `O=C(NC1CC1)c1ccc(S(=O)(=O)NCC2CCCCC2)cc1`, the inhibition is 0%.

Regarding `COc1ccc(N(CC(=O)Nc2ccccc2SC)S(C)(=O)=O)cc1OC`, the inhibition is 2%.

Consider `CCCCSc1nc2c(cnn2-c2ccc(F)cc2)c(=O)[nH]1`, for which the inhibition is 0%.

Regarding `CC(C)(C)NC[C@H](O)COc1nsnc1N1CCOCC1`, the inhibition was 2%.

With `CC(=O)Nc1c(Cl)n(C(C)=O)c2ccccc12`, the inhibition was 7%.

With `COc1ccc(-n2ncc3c(=O)n(CC(=O)OCc4ccccc4)cnc32)cc1`, the inhibition was 0%.

Turning to `O=C(NCCc1ccccn1)c1ccc(COc2ccccc2)o1`, the inhibition was 0%.

For the molecule `CCn1c(CNc2ccc(C)cc2)nnc1SCC(=O)NCc1ccccc1`, the inhibition is 0%.

On to `NC(N)=NS(=O)(=O)c1ccc(N)cc1`, for which the inhibition was 0%.

With `CC1CCN(c2nc3c(c(=O)n(C)c(=O)n3C)n2Cc2ccccc2)CC1`, the inhibition was 0%.

In the case of `CN(C(=O)C(Cl)Cl)c1ccc(OC(=O)c2ccco2)cc1`, the inhibition is 7%.

Consider `CS(=O)(=O)N1CCN(CC2CC3C=CC2C3)CC1` (stereo not drawn), for which the inhibition was 8%.

With `CCOC(=O)c1cc(C)n(CCCN2CCOCC2)c1C`, the inhibition is 0%.

With `CSc1cccc(NC(=O)C2CCN(S(C)(=O)=O)CC2)c1`, the inhibition is 0%.

As to `Cc1cccc(-c2nc(CN3CCCC(C(=O)NC4CCCC4)C3)c(C)o2)c1` (stereo not drawn), the inhibition is 0%.

In the case of `Nc1cc(C(=O)O)ccc1Nc1ccccc1`, the inhibition was 0%.

For `O=c1c2ccccc2cnn1-c1nc2ccccc2s1`, the inhibition was 0%.

With `CC(C)(C)Cc1nc(-c2ccccn2)no1`, the inhibition was 0%.

As to `Cc1cccc(N2C(=O)CC(N3CCN(c4cccc(C(F)(F)F)c4)CC3)C2=O)c1` (stereo not drawn), the inhibition was 1%.

With `CC1CN(c2ccc(Oc3ccccc3)cc2)c2nc3c(c(=O)n(CC(N)=O)c(=O)n3C)n2C1` (stereo not drawn), the inhibition was 3%.

As for `Cc1c(C(=O)NCc2ccoc2)oc2ccc3c(c12)C(=O)CC(C)(C)O3`, the inhibition is 2%.

For the molecule `O=C(NCc1ccco1)C1CC(=O)N(c2ccc(F)cc2)C1` (stereo not drawn), the inhibition is 4%.

As for `CC(=O)Nc1c(-c2ccc(F)cc2)nc2ccccn12`, the inhibition was 0%.

In the case of `COc1ccc(S(=O)(=O)N2CCCC2C(=O)Nc2ccc(O)cc2)cc1` (stereo not drawn), the inhibition was 0%.

As for `O=C(NCN1CCCCC1)c1cnccn1`, the inhibition is 0%.

Consider `COc1ccccc1-n1cnnc1SCC(=O)c1ccc[nH]1`, for which the inhibition was 3%.

Turning to `COCCCNC(=O)c1ccc(CS(=O)(=O)c2ccc(OC)cc2)o1`, the inhibition is 9%.

Turning to `COc1ccc2cc(CN(CCO)C(=O)c3ccc(Br)cc3)c(=O)[nH]c2c1`, the inhibition is 14%.

With `CC(C)(C)c1nc(CN2CCOCC2)ccc1O`, the inhibition was 1%.

On to `COc1ccc(-c2noc(COc3ccc4ccccc4c3Br)n2)cc1OC`, for which the inhibition is 6%.

As to `O=C(NCCCN1CCN(c2cccc(Cl)c2)CC1)c1ccc(N2CCCC2=O)cc1`, the inhibition is 1%.

For the molecule `O=C(NCc1ccco1)c1ccc2c(=O)n(CC3CCCO3)c(=S)[nH]c2c1` (stereo not drawn), the inhibition was 3%.

For `CCN(CC)c1ncc(C)c(=O)[nH]1`, the inhibition was 1%.

Turning to `O=C(O)CSC1CC(=O)N(c2ccc(Cl)c(Cl)c2)C1=O` (stereo not drawn), the inhibition was 0%.

As to `CCN(CC)CCCNC(=O)c1nn(-c2ccc(OC)cc2OC)c(=O)c2ccccc12`, the inhibition was 0%.

As to `Cc1nn(Cc2ccccc2)c2c1C(c1ccncc1)C(C#N)=C(N)O2` (stereo not drawn), the inhibition was 0%.

With `COc1ccc(-c2nnn(CC(=O)c3ccc4c(c3)OCCO4)n2)cc1OC`, the inhibition is 0%.

`COc1ccccc1C1N(c2ccc(F)cc2)C(=O)C2CCCN21` (stereo not drawn): the inhibition was 0%.

For `Cc1cc(C)nc(-n2nc(C)cc2NC(=O)c2ccc(Br)o2)n1`, the inhibition is 0%.

On to `c1ccc2c(c1)c1c3n2CCNC3CCC1` (stereo not drawn), for which the inhibition was 0%.

Turning to `COC(=O)c1cnn2c(C(F)(F)F)cc(-c3ccco3)nc12`, the inhibition was 0%.

In the case of `CCOC(=O)N1CCN(c2c(N3CCc4ccccc4C3)c(=O)c2=O)CC1`, the inhibition is 0%.

`O=C(COc1ccc(Cl)cc1)NCc1nnc(SCC(=O)Nc2ccc3c(c2)OCCO3)o1`: the inhibition was 3%.

`Cc1c(C(=O)NCc2ccccc2)oc2c1C(=O)CCC2`: the inhibition was 0%.

The record behind these values is PubChem BioAssay.
